Compound activity deposited in PubChem by National Center for Advancing Translational Sciences (NCATS).
An excerpt weighted towards active compounds, which were near 9.9% of everything screened.
ALDH1A1 inh: inhibitors of human aldehyde dehydrogenase 1A1. P00352. Purified ALDH1A1, NADH fluorescence, propionaldehyde substrate. Potency, µM (titrated, usually from 75.3 µM), for inactives: top-dose activity, negative = inhibition, most hits filed as inhibitors. 7.3% of 220,000 active. AID 1030; active means well fitted inhibition curve with a large enough effect, not every such curve was filed as active; inconclusive means small, poorly fitted or top-dose-only effect, or another doubt; inactive means no such curve, though single readings can be large or run the other way;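 further: plate controls were no enzyme wells and a reference inhibitor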
Tau fluor counter: counter-screen for tau fibril formation inhibitors; tau K18 P301L Alexa594 fluorescence, heparin fibrillization; Potency, µM (titrated, usually from 57.7 µM), without a hit: at the top dose activity change, negative = decrease; 0.93% of 280,000 active; further: nearly all actives have a fitted effect of over 55% in size
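Human K18 P301L tau (15 uM unlabeled plus 0.24 uM Alexa 594-labeled, final) in 100 mM sodium acetate pH 7 was mixed with compound and 20 uM heparin and incubated 6 hr at 37 C.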
HPGD inh: blocks human HPGD enzyme activity; purified HPGD, NADH fluorescence kinetic, PGE2 substrate; P15428; 4.3% of 150,000 active; AID 894; Potency, µM, for the others: top-dose activity change, negative = inhibition, most hits filed as inhibitors; active means well fitted inhibition curve with a large enough effect, not every such curve was filed as active; inconclusive means small, poorly fitted or top-dose-only effect, or another doubt; inactive means no such curve, though single readings can be large or run the other way
Target sequence (P15428 whole entry, looked up): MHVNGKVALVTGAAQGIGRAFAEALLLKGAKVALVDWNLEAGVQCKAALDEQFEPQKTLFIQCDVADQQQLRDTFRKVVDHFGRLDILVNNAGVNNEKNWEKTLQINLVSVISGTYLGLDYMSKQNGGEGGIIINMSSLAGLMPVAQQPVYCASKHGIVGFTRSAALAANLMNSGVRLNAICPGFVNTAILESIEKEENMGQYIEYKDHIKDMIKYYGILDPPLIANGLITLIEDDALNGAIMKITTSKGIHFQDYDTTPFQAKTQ
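20 nM HPGD preincubated 15 min at room temperature with compound in 50 mM Tris-HCl pH 8, 0.01% Tween 20. Started with 1 mM NAD+ and 30 uM prostaglandin E2; NADH fluorescence (360/450 nm) read 5 times over 30-s intervals, last minus first.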
JMJD2E inh: blocks human JMJD2E demethylase activity; Potency, µM (top dose mostly 57.1 µM), for the others: top-dose activity change, negative = inhibition, hits mostly inhibitors; AID 2147; JMJD2E catalytic domain, FDH-coupled NADH fluorescence (FDH is formaldehyde dehydrogenase); 1.6% of 230,000 active; B2RXH2; active means well fitted inhibition curve with a large enough effect, not every such curve was filed as active; inconclusive means small, poorly fitted or top-dose-only effect, or another doubt; inactive means no such curve, though single readings can be large or run the other way;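 further: 0% = wells with enzyme and -100% = buffer wells without enzyme; nearly all actives have a fitted effect of over 50% in size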
Target sequence (B2RXH2 1-337 limits assumed): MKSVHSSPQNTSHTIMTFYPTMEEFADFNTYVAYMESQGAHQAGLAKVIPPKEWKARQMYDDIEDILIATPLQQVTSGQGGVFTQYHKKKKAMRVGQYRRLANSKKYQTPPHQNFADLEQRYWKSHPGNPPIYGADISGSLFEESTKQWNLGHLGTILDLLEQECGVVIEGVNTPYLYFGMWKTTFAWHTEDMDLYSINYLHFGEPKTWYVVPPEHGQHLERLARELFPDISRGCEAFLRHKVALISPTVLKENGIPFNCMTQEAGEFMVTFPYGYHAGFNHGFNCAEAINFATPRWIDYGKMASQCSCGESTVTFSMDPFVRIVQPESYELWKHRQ
Tau ThT inhib: blocks human tau fibril formation measured by thioflavin T; P10636; recombinant tau K18 P301L (four-repeat tau fragment), heparin-induced fibrillization, ThT fluorescence; Potency, µM (titrated, usually from 57.4 µM), without a hit: at the top dose activity, negative = inhibition, usual class: inhibitors; 2.1% of 270,000 active; AID 1460; further: nearly all actives have a fitted effect of over 55% in size
Target sequence (P10636 561-689 P618L limits assumed): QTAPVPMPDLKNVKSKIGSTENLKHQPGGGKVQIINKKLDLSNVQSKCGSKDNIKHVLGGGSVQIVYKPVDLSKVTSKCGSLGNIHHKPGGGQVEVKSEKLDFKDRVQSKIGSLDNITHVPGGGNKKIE
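Recombinant human tau K18 fragment […] carrying P301L, 15 uM unlabeled plus 0.24 uM Alexa 594-labeled, was fibrillized with 20 uM heparin in 100 mM sodium acetate pH 7 for 6 hr at 37 C; 30 uM ThT fluorescence read after 1 hr.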
Tau FP inhib: blocks human tau fibril formation measured by polarization | P10636 | K18 P301L tau heparin fibrillization, Alexa594 FP, 6 h | Potency, µM (top dose mostly 57.7 µM), for the others: at the highest dose activity, negative = inhibition, usual class: inhibitors | 0.39% of 280,000 active | AID 1468; further: nearly all actives have a fitted effect of over 55% in size
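K18 P301L tau (15 uM unlabeled/0.24 uM Alexa 594-labeled, final) + compound + heparin 20 uM final; 100 mM NaOAc pH 7; 6 hr 37 C; ThT 30 uM final added, 1 hr RT; FP ex 555/em 632 nm.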
* marks the source's active call; other numbers are inactive results; ? = inconclusive; / = no result shown; [ ] = dose if it differs, or a comment. Unless noted, the call rests on the fitted dose curve; in most records, active means well fitted curve in the direction sought with a large enough effect; inconclusive means small, poorly fitted or top-dose-only effect, or another doubt; inactive means no such curve, though single readings can be large; an effect the other way counts as inactive or inconclusive. Unless noted, on the % scale 0 is the no-effect control and ±100 the full control effect; potency means the concentration at half of the fitted maximal effect.

SMILES | ALDH1A1 inh | Tau fluor counter | HPGD inh | JMJD2E inh | Tau ThT inhib | Tau FP inhib
Cc1cc(C)cc(OCC(=O)N(Cc2ccco2)Cc2ccccc2Cl)c1 | / | -14% | / | / | -16% | -7%
COC(=O)CN1C(=O)C(O)(CC(=O)c2ccc(Br)cc2)c2ccccc21 (centres undefined) | 0.35µM* | -15% | -4% | -1% | -11% | -7%
Cc1cc(Cl)ccc1NC(=O)CCn1nc(C)c2c(C)n(-c3ccccc3)nc2c1=O | / | 9% | / | / | 14% | 2%
CCN(CC)C(=O)c1cccc(C)c1 | 4% | 2% | 25µM* | 4% | 5% | -3%
CC(=O)Nc1ccc(N2C(=O)CC(N3CC(C)OC(C)C3)C2=O)cc1 (centres undefined) | 7.9µM* | -2% | -14% | 4% | -2% | -4%
O=c1cc(-c2ccccc2F)oc2ccccc12 | -2% | -10% | 13µM* | -15% | -8% | -7%
Cc1ccc(NC(=S)Nc2cccc3cnccc23)cc1C | 2.5µM* | 9% | / | 3% | 6% | 7%
CC(C)OC(=O)c1c(NC(=O)Cn2cnc([N+](=O)[O-])n2)sc2c1CCCC2 | 13µM* | -13% | -27% | 3% | 12% | -6%
CC1CN(C(=O)/C=C/c2ccc([N+](=O)[O-])s2)CC(C)O1 (centres undefined) | ? | -7% | / | 0% | -15% | -3%
CC1CCN(C(=O)c2ccc(-n3cnnn3)cc2)CC1 | ? | -2% | 18µM* | 4% | -10% | 0%
COC(=O)c1cnc(SCc2ccc(Cl)cc2)n1C | 5% | -6% | / | -8% | -9% | 8%
CC1Cc2ccccc2N1C(=S)Nc1cccc(S(=O)(=O)N(C)C)c1 (centres undefined) | ? | -24% | / | -11% | -8% | -10%
C(=C\c1ccco1)/c1ccc2ccccc2n1 | / | -22% | / | ? | 32µM* | ?
O=C(CCCSc1nc(-c2ccco2)cc(C(F)(F)F)n1)NCC1CCCO1 (centres undefined) | ? | -7% | 7.9µM* | 1% | -9% | 2%
FC(F)(F)c1cccc(N2CCN(c3nc4ccccc4n4cnnc34)CC2)c1 | / | ? | / | / | ? | 2%
CCOc1ccc(N2C(=O)CC(SCC(=O)O)C2=O)cc1 (centres undefined) | ? | -4% | / | -1% | -8% | -1%
O=[N+]([O-])c1cc(Cl)ccc1-c1nc(-c2ccccc2)no1 | -5% | ? | 14µM* | 6% | -26% | ?
C=CCNC(=O)c1ccc(-n2cccc2)cc1 | 6% | -4% | / | 12% | -6% | -11%
Cc1cc2oc(C(=O)Nc3sc4c(c3C(=O)NCC3CCCO3)CCC4)cc(=O)c2cc1C (centres undefined) | / | -12% | / | / | ? | 3%
COc1ccccc1NS(=O)(=O)c1cc(NC(C)=O)ccc1N1CCCCC1 | 8.9µM* | ? | / | -6% | -2% | -12%
CCN(CC)c1ccc(NC(=O)CSc2ccsc2[N+](=O)[O-])c(C)c1 | 15µM* | ? | 13µM* | 3% | ? | -1%
O=C(CSc1nc2cc(S(=O)(=O)N3CCOCC3)ccc2o1)NC1CCCc2ccccc21 (centres undefined) | 2.2µM* | 12% | 8.9µM* | -13% | -3% | -8%
CCOc1ccc2nc(SCC(=O)Nc3cc4c(cc3C(C)=O)OCO4)[nH]c2c1 | 25µM* | -20% | -24% | -26% | ? | 4%
CC1CN(c2ccc([N+](=O)[O-])nc2)CC(C)O1 (centres undefined) | 7% | 2% | / | 13% | ? | 2%
COc1ccc(-c2noc(CSc3nnc(C)n3-c3cccc(C)c3)n2)cc1 | / | -5% | / | / | -12% | 6%
SMILES | ALDH1A1 inh | Tau fluor counter | HPGD inh | JMJD2E inh | Tau ThT inhib | Tau FP inhib
O=C(/C=C/c1ccccc1)Nc1ccc(Cl)cn1 | 4% | -2% | / | -4% | 2% | -3%
CCOC(=O)C1CCN(C(=O)Cn2nc(CC)n3c(cc4occc43)c2=O)CC1 | / | -3% | / | / | 5% | -7%
COc1cccc(/C=C2\C(=O)C(=O)c3ccccc32)c1 | ? | -25% | 3.5µM* | -7% | 13µM* | 2%
Cn1c(-c2ccc3c(c2)OCO3)cnc1NC(=O)CCC(=O)NCCc1ccccc1 | 1% | -9% | -21% | ? | ? | 5%
CCCCC(CC)CNC(=O)CC1Nc2c3ccccc3nc(=S)n2C1=O (centres undefined) | 13% | -5% | / | 4% | -2% | -5%
Cc1ccc(S(=O)(=O)N(CCCO)CC(O)CON=C2c3ccccc3-c3ccccc32)cc1 (centres undefined) | 8.9µM* | ? | -9% | -24% | -11% | 6%
C(=N\Nc1ccccc1)/c1ccc(N2CCOCC2)cc1 | 6.3µM* | ? | 14µM* | ? | 35µM* | 12%
CCN(CC)S(=O)(=O)c1ccc(N2CCOCC2)c(NC(=O)c2cc(C)cc(C)c2)c1 | ? | -11% | -5% | -19% | -12% | 8%
CC(=O)OC1CC[C@]2(C)C(CC(OC(C)=O)[C@@]3(C)C4=CC(=O)OC(c5ccoc5)[C@]4(C)CCC23)C1(C)C (some centres undefined) | 4% | -1% | -10% | -8% | ? | -1%
Cc1ccc(C(C(=O)NCc2ccccc2)N(C(=O)c2csnn2)c2cccc3ccccc23)o1 (centres undefined) | ? | -9% | -12% | -1% | ? | 1%
Cc1ccc(Nc2c(-c3c[nH]c4ccccc34)nc3ccccn23)cc1 | / | 8.9µM*[quencher] | / | / | ? | -4%
O=c1c2ccccc2nc2ccc(NCc3ccco3)nn12 | ? | -22% | ? | ? | 18µM* | 22µM*
CCOC(=O)N1CCN(C(=O)c2ccc3c(SCC(=O)O)c4c(nc3c2)CCCC4)CC1 | -6% | -1% | -4% | -14% | -16% | 8%
COCCNC(=O)c1ccc(N(C)S(=O)(=O)c2ccc(OC)c(OC)c2)cc1 | -13% | 6% | 6.3µM* | 1% | -1% | 3%
O=C(CSc1nncs1)N1CCN(S(=O)(=O)c2ccccc2)CC1 | 3% | 2% | / | 13% | -1% | -3%
CCc1ccc(CCC(=O)Nc2ccc(C)c(C)c2)o1 | 13µM* | -5% | -25% | 2% | -11% | 0%
Cc1ccc(/C=N/N2CCN(Cc3ccc(Cl)cc3)CC2)o1 | 7.9µM* | -3% | -35% | 6% | -7% | -1%
O=C(CNC(=O)c1ccc(S(=O)(=O)N2CCCC2)cc1)N/N=C/c1ccco1 | -8% | -4% | / | 6% | -5% | 5%
CCc1ccccc1NC(=O)CN(C)C(=O)Cn1ncc(Cl)c(Cl)c1=O | 0% | 0% | -4% | -4% | -3% | -2%
COC(=O)C1=C(C)N(CCc2c[nH]c3ccc(OC)cc23)C(=O)C1 | 18µM* | -19% | / | -27% | ? | ?
Cc1ccc(C(=O)NC(=S)Nc2cccc(NC(=O)c3ccccc3)c2)cc1[N+](=O)[O-] | 16µM* | ? | -14% | -1% | ? | -7%
COc1ccc(NC(=O)c2c(NCc3cccc(F)c3)sc3c2CCC3)c(OC)c1 | / | -25% | / | / | ? | -4%
C[N+](C)(CCCOc1ccccc1)c1ccccc1 | -8%[20.9 µM] | / | 0% | -8%[25.5 µM] | / | /
